Compound activity as filed in PubChem.
An excerpt weighted towards active compounds, which were near 1.3% of everything screened.
Bcl-xL primary = inhibitors of human Bcl-xL. Q07817. GST-Bcl-xL / FITC-Bim BH3 peptide fluorescence polarization. inhibition, % at 10.9 µM. 320,000 tested, 0.7% active. AID 2129;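 active = inhibition above the mean of all tested compounds plus 3 SD, cutoff set per campaign, cut at about 30% in these data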;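 note: 0% = DMSO wells and 100% = unlabeled Bim-BH3 peptide competitor; inhibitors lower millipolarization by displacing the labeled peptide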
GLD-1 RNA inh = GLD-1-TGE RNA interaction inhibition (C. elegans); purified GLD-1 + fluorescein TGE RNA, fluorescence polarization; 320,000 tested, 0.44% active; inhibition, % at 5.96 µM;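 active = percent inhibition above a per-plate cutoff, the plate mean of test compounds plus 3 SD, cut at about 30% in these data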;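 note: 0% = DMSO wells with GLD-1 and probe and 100% = wells lacking GLD-1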
eLon inh = inhibitors of E. coli Lon protease. 360,000 tested, 0.42% active. P0A9M0. inhibition, % at 7.94 µM. AID 602123. purified E. coli Lon protease, fluorescence polarization; in the data active = inhibition above about 13%, passing the limit was not always enough;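 note: 0% = enzyme with probe and DMSO and 100% = no enzyme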
EBV gp42 inh = EBV gp42 inhibition; Fluorescence polarization binding assay, mP read-out; inhibition, % (tested at 21.74 µM); 220,000 tested, 0.42% active; AID 1085; in the data active = inhibition above about 50%
MEX-5 binding = C. elegans MEX-5 TCR-2 RNA binding activity. activity score (negative = inhibition of binding), % at 10 µM. 300,000 tested, 0.38% active. AID 1832. MEX-5/FITC-TCR2 RNA binding, fluorescence polarization; active compounds read low;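 active = inhibition past about -25% in most replicates, and total fluorescence under double the plate's negative control median, limit read from the data; inconclusive = replicates evenly split on the limit, or fluorescence at least double controls; inactive = too little inhibition in most replicates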;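 note: 0% = DMSO and -100% = 5 µM competing unlabeled TCR2 RNA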
Target sequence (Q9XUB2 whole entry, looked up): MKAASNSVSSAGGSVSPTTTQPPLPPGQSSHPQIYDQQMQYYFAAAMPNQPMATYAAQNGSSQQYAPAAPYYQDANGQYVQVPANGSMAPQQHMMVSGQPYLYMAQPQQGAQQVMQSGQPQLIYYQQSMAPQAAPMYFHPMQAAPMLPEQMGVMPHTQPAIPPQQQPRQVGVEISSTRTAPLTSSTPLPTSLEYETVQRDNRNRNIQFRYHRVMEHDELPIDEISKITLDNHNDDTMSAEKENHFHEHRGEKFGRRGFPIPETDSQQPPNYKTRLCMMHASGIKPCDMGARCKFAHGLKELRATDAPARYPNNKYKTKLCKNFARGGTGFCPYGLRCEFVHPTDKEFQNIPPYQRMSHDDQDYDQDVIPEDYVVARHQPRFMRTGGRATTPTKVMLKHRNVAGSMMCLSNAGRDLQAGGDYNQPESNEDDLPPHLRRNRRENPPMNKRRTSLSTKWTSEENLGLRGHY
GLD-1 TGE cf = confirmation of C. elegans GLD-1 TGE RNA binding inhibitors; shares compounds with GLD-1 RNA inh; GLD-1/FL-TGE RNA fluorescence polarization, biochemical; inhibition, % at 5.96 µM; 550 tested, 10% active;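 active = average inhibition across triplicates above the hit cutoff set in the primary screen, cut at about 32% in these data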;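 note: 0% = GLD-1 with RNA probe and DMSO and 100% = wells lacking GLD-1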
eLon confirm = E. coli Lon inhibition confirmation. shares compounds with eLon inh. purified E. coli Lon, fluorescence polarization. inhibition, % at 7.94 µM. 1,400 tested, 31% active; in the data active = inhibition above about 16%;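 note: 0% = enzyme with probe and DMSO and 100% = no enzyme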
* hit, by the source's call; ? = inconclusive; nt = not tested or not shown; + = active, no number.

SMILES	Bcl-xL primary	GLD-1 RNA inh	eLon inh	EBV gp42 inh	MEX-5 binding	GLD-1 TGE cf	eLon confirm
CN(C)S(=O)(=O)c1cccc(NC(=O)COC(=O)CNC(=O)c2ccccc2F)c1	3.6	0.8	-1.1	-8.6	1.9	nt	nt
CCOC(=O)c1c2c3c(cccc3n(C)c1=O)C(=O)c1ccccc1-2	54.7*	31.9*	143.7*	nt	?	16.4	65.1*
Cc1c(NC(=O)COC(=O)Cc2ccc(F)cc2)c(=O)n(-c2ccccc2)n1C	5.0	2.7	2.5	nt	0.9	nt	nt
COc1ccccc1N1CCN(C(c2cccs2)C(C)NC(=O)c2cccs2)CC1 (stereo unspecified)	1.1	1.1	-5.6	-8.0	2.4	nt	nt
Cc1ccc(C)c(-n2c3nc(=O)[nH]c(=O)c-3cc3cc([N+](=O)[O-])ccc32)c1	76.0*	59.5*	60.2*	58.7*	nt	27.4	2.8
Oc1cccc(Nc2c3ccccc3nc3ccccc23)c1	13.2	11.4	15.8	nt	-0.7	nt	nt
Cc1cn2c(-c3cccnc3)nnc2s1	0.8	3.8	-11.1	-21.1	-0.4	nt	nt
C[C@H](CO)N1C[C@H](C)[C@@H](CN(C)S(=O)(=O)c2cccs2)Oc2ccc(NS(=O)(=O)c3ccccc3)cc2C1=O	nt	5.5	4.7	nt	nt	nt	nt
COc1ccc(N2CCN(c3nccs3)CC2)cc1	-6.2	4.1	1.0	nt	0.4	nt	nt
COc1ccc2nc(N3C(=O)CNC3=S)sc2c1	-0.1	-2.9	-6.1	-13.3	0.7	nt	nt
CC(C)CC(=O)NC(=S)Nc1ccccc1C(=O)Nc1ccccc1	6.0	2.3	-0.6	-9.7	0.0	nt	nt
CC1CCCC(NC(=O)CCC(=O)NCc2ccccc2)C1C (stereo unspecified)	-1.5	0.7	2.7	nt	0.6	nt	nt
O=C1C2CC=C(Cl)CC2C(=O)N1CCc1ccccc1 (stereo unspecified)	33.0*	42.6*	25.3*	25.3	-33.9*	20.7	47.9*
CCCCN(C(=O)c1ccc([N+](=O)[O-])o1)c1c(N)n(CC(C)C)c(=O)[nH]c1=O	33.6*	37.1*	39.8*	nt	-28.3*	64.5*	28.7*
COc1ccc(NC(=O)COC(=O)c2cc(C)oc2C)cc1OC	-3.0	-2.0	-3.7	nt	nt	nt	nt
COc1ccc(CN(C)C(C)C(=O)Nc2ccc(S(=O)(=O)N3CCCC3)cc2)c(OC)c1OC (stereo unspecified)	4.3	5.4	nt	-4.0	0.8	nt	nt
O=C(CN1C(=O)C2CC=C(Cl)CC2C1=O)NCc1ccccc1 (stereo unspecified)	41.5*	41.9*	34.3*	19.9	-26.8*	32.9*	38.4*
CCn1c(CSc2nccn2C)nc2cc(C(=O)O)ccc21	57.0*	44.6*	31.7*	71.6*	-18.7	40.2*	-6.7
CC(=O)Nc1ccc(OS(=O)(=O)c2ccc([N+](=O)[O-])cc2)cc1	3.8	4.9	-1.8	-10.4	-3.5	nt	nt
CCOC(=O)CSc1nnc(Cc2cc(=O)[nH]c(=O)[nH]2)n1-c1ccc(Cl)cc1	20.7	38.0*	15.2*	7.3	-10.2	6.9	11.6
CC(C)NC(=O)c1cc(C2CCCCN2S(=O)(=O)c2ccccc2)on1 (stereo unspecified)	nt	nt	3.6	nt	nt	nt	nt
CCOC(=O)NC(=O)C(/C=N/c1sccc1C(=O)OC)=C(\C)O	17.2	46.1*	42.0*	-6.4	-3.3	2.6	5.1
COC(=O)c1c(C)c2c(C)cc3ccccn3c-2c1C(=O)OC	50.6*	33.3*	45.3*	7.9	0.9	19.6	-6.0
CC1CN(C2=Nc3cccc4cccc2c34)CC(C)O1 (stereo unspecified)	38.0*	47.4*	28.1*	35.2	-18.9	35.8*	13.8
C=CCn1c(C)c(C(C)=O)c(N2CCN(C(c3ccccc3)c3ccccc3)CC2)nc1=S	5.3	3.2	-1.5	-8.7	2.6	nt	nt
O=C1c2ccccc2C(=O)c2c(O)c(O)cc(O)c21	nt	69.5*	+	nt	nt	42.8*	+
Cc1cccn2c(=O)c3cc(C(=O)NCc4ccco4)c(=N)n(C4CCCCC4)c3nc12	19.9	10.9	-3.2	nt	-1.2	nt	nt
CC(=O)N1CCN(C2=Nc3cccc4cccc2c34)CC1	36.9*	43.3*	18.0*	27.9	-20.6	38.2*	22.6*
c1cc2c3c(cccc3c1)C(N1CCOCC1)=N2	29.2	45.3*	31.9*	33.8	-19.4	32.0*	27.7*
